# Source: PubChem BioAssay (NCI)
# This is part of a sample that, as a whole, favours compounds with a hit. Of some 83,000 tested, about 20% had one in any assay.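 Values shown are percent growth following 48 h exposure of cells in 96-well plates to a single concentration of compound; below 10 was considered active.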 Calls of active or inactive are those of the source.
# Test system: MDA-MB-468 breast
# Assay: NCI-60 one-dose screen, 48 h (100 = growth as untreated, 0 = no growth, -100 = all killed)
# Conditions: 10 µM unless noted
row,Compound,growth
1,COc1ccc(Cc2cnc(NC(=O)c3ccc4c(c3)OCCO4)s2)cc1,19.1% (inactive)
2,CCC1N=C(N)N=C(N)N1c1ccc(Cl)cc1 (stereo not given),80.6% (inactive)
3,CN([N-]C(=O)CC(=O)[N-]N(C)C(=S)c1ccccc1)C(=S)c1ccccc1.[Cu+2],-58% (active)
4,O=c1[nH]c(=O)n(C2CC(O)C(CO)O2)cc1CO (stereo not given),101% (inactive)
5,COc1ccc2c(c1)Oc1nc(N)c(C#N)c(N)c1C2Sc1ccc(SC)cc1 (stereo not given),-40.8% (active)
6,NS(=O)(=O)c1ccc(-n2nc(-c3ccc(Cl)cc3)ccc2=O)cc1,56.9% (inactive)
7,Cc1ccc(/C=C2\CN(Cc3cn(CCNc4ccnc5cc(Cl)ccc45)nn3)C/C(=C\c3ccc(C)cc3)C2=O)cc1,-31.1% (active)
8,CCN1C(=O)N(CC)C2C1NC(=O)N2/N=C/C=C/c1ccccc1 (stereo not given),19.5% (inactive)
9,O=C1C(Cl)=C(Nc2cccc3ccccc23)C(=O)c2ccccc21,-3.45% (active)
10,Cn1/c(=N\N=C\c2ccccc2OCCO)sc2ccccc21,103% (inactive)
11,O=C(/C=C/c1ccc(F)cc1)c1ccc(O)cc1,83% (inactive)
12,O=C(CCc1nnc(Cn2cncn2)o1)c1nc2ccccc2[nH]1,104% (inactive)
13,COc1cc(CNC(=O)CCCC/C=C/C(C)C)ccc1OCc1cn(-c2cccc([N+](=O)[O-])c2)nn1,72.3% (inactive)
14,COc1nc2ccc(C)cc2cc1-c1nc2c(cnn2-c2ccc(Br)cc2)c(=O)[nH]1,29.5% (inactive)
15,COc1cc2nc(-c3ccc(Cl)cc3)cc(OCCCN3CCOCC3)c2cc1OC,59.9% (inactive)
16,Cc1ccc(O)c(N)c1,98.9% (inactive)
17,Cn1nc(-c2ccc(Cl)cc2)nc2c(=O)n(C)c(=O)nc1-2,-73.2% (active)
18,O=C(/C=C/c1ccc[nH]1)c1ccc(-n2ccc(C(F)(F)F)n2)c(F)c1,60.4% (inactive)
19,COc1cccc(C(=O)Nc2cccc(NC(=O)c3ccccn3)c2)c1,105% (inactive)
20,O=S(Nc1ccccc1)c1ccc(Cl)cc1 (stereo not given),91.5% (inactive)

row,Compound,growth
1,COc1ccc(C(=O)COC(=O)[C@H](C[Se][Se]C[C@H](NC(=O)c2ccc(Br)cc2F)C(=O)OCC(=O)c2ccc(OC)cc2)NC(=O)c2ccc(Br)cc2F)cc1,-51.3% (active)
2,COc1ccc(S(=O)(=O)NCCCNc2nccc(-n3ccc4cccnc43)n2)cc1,76.2% (inactive)
3,Oc1c(Cl)cc(Cl)c2ccc(CN3CCCCC3)nc12,29.3% (inactive)
4,CN1C(=O)C(C(=O)/C=C/c2ccccc2C(=O)O)C(=O)N(C)C1=O,102% (inactive)
5,CC1(/C=N/NC(N)=S)NC(=O)NC1=O (stereo not given),102% (inactive)
6,C=C1CC[C@@H]2[C@](C)(COC(C)=O)[C@H](OC(C)=O)CC[C@@]2(C)[C@@H]1CC(Nc1ccc(S(=O)(=O)Nc2ccc(Cl)nn2)cc1)C1=CCOC1=O (stereo not given in full),-32.3% (active)
7,CCN(CC)CCOc1ccc(C(=C(C)c2ccc(Cl)cc2)c2ccc(OCCN(CC)CC)cc2)cc1,-81.6% (active)
8,CCCCCCCC[Si](OCC)(OCC)OCC,97.5% (inactive)
9,C=C(C)[C@@H]1CC[C@]2(CNCCO)CC[C@]3(C)[C@H](CC[C@@H]4[C@@]5(C)CCC(N)[C@@](C)(CO)[C@@H]5CC[C@]43C)[C@@H]12 (stereo not given in full),-86.8% (active)
10,CCN(CC)CCC(CNc1ccnc2cc(Cl)ccc12)c1ccccc1 (stereo not given),-35.6% (active)
11,CC1=C(C)C(=O)C(Nc2ccc3c(c2)OCCO3)=C(Br)C1=O,28.1% (inactive)
12,N#CSCC1CC(O)(c2ccccc2)CC(c2ccc(F)cc2)O1 (stereo not given),5.99% (active)
13,O=C(CCc1nnc2sc(OCc3ccccc3)nn12)c1nc2ccc([N+](=O)[O-])cc2[nH]1,109% (inactive)
14,COc1ccccc1S(=O)(=O)Nc1ccc2c3c(cc(-c4ccoc4)nc13)C(=O)N2C,39.7% (inactive)
15,CCCn1cnc2c(c1=N)C(c1ccc(Cl)cc1)c1sc3c(CC)cccc3c1O2 (stereo not given),5.23% (active)
16,C=COC(=O)C(C)(C)C,106% (inactive)
17,CCN1C(=O)N(CC)C2C1NN=c1s/c(=C\c3ccc([N+](=O)[O-])cc3)c(=O)n12 (stereo not given),7.94% (active)
18,CCOC(=O)C1=CSC2=NC3=C(CCC/C3=C\c3cc(OC)c(OC)c(OC)c3)C(c3cc(OC)c(OC)c(OC)c3)N12 (stereo not given),33.8% (inactive)
19,CC(=O)Cc1cccnc1,97.1% (inactive)
20,O=C1/C(=C/c2ccc([N+](=O)[O-])o2)Oc2ccccc21,-50.9% (active)
